The supplement of paper PMC10849652
Of roughly 8,800 targets only a part is listed; those with a hit were picked by preference. About 0.5% of all pairs of compound and target were hits. Unmarked numbers belong to inactive results.

Columns and labels:
Test in all cases: log2 fold change, soluble protein after heating vs DMSO (PISA); higher = thermal stabilisation; K562 lysate, 10 uM; active = over 0.2 and 3.5 SD of the protein, either way, in both replicates (recomputed)
[1] = compound: CS(=O)(=O)CCNCc1ccc(-c2ccc3ncnc(Nc4ccc(OCc5cccc(F)c5)c(Cl)c4)c3c2)o1 [lapatinib]
Summary of the method: (§1)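 Pellets of K562 cells were dounce-homogenised in PBS pH 7.4 with 1 mM MgCl2, and the crude extract was held at 1 mg/mL protein for a 30 min treatment with 10 μM compound. Aliquots were heated for 3 min over 48°C-58°C and pooled before NP-40 was added to 0.5% at 4°C. The supernatant from 21,000xg for 90 min was quantified by TMTpro 16plex LC-MS/MS with channel sums equalised. Values are reported from duplicates as log-two fold change in thermal stability relative to solvent controls.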

[2] = compound: CS(=O)(=O)N1CCN(Cc2cc3nc(-c4cccc5[nH]ncc45)nc(N4CCOCC4)c3s2)CC1 [pictilisib]
Summary of the method: as §1

[3] = compound: C[C@@H](Oc1cc(-c2cnn(C3CCNCC3)c2)cnc1N)c1c(Cl)ccc(F)c1Cl [crizotinib]
Summary of the method: as §1

[4] = compound: C[C@H](C1=CC=C(C=C1)C(=O)NC2=C3C=CNC3=NC=C2)N
Summary of the method: as §1

[5] = compound: C[C@H](Nc1ncnc2nc[nH]c12)c1cc2cccc(Cl)c2c(=O)n1-c1ccccc1 [duvelisib]
Summary of the method: as §1

[6] = compound: Cc1cc(Nc2cc(CN3CCOCC3)c3nc(C)c(Cc4ccc(Cl)cc4F)n3n2)n[nH]1 [gandotinib]
Summary of the method: as §1

[7] = compound: Cc1cc(Nc2cc(N3CCN(C)CC3)nc(Sc3ccc(NC(=O)C4CC4)cc3)n2)n[nH]1 [tozasertib]
Summary of the method: as §1

[8] = compound: Cc1ccc(-n2nc(C(C)(C)C)cc2NC(=O)Nc2ccc(OCCN3CCOCC3)c3ccccc23)cc1 [doramapimod]
Summary of the method: as §1

[9] = compound: Cc1ccc(NC(=O)c2ccc(CN3CC[C@H](N(C)C)C3)c(C(F)(F)F)c2)cc1Nc1nccc(-c2cncnc2)n1 [bafetinib]
Summary of the method: as §1

[10] = compound: Cc1cccc(CC(=O)N2CCc3c2ccc(-c2cn(C)c4ncnc(N)c24)c3F)n1
Summary of the method: as §1

[11] = compound: Cc1cn(-c2cc(NC(=O)c3ccc(C)c(Nc4nccc(-c5cccnc5)n4)c3)cc(C(F)(F)F)c2)cn1 [nilotinib]
Summary of the method: as §1

[12] = compound: Cc1nc(Nc2n[nH]c3c2CN(C(=O)N[C@H](CN(C)C)c2ccccc2)C3(C)C)c2sccc2n1
Summary of the method: as §1

[13] = compound: Cc1nc(Nc2ncc(C(=O)Nc3c(C)cccc3Cl)s2)cc(N2CCN(CCO)CC2)n1 [dasatinib]
Summary of the method: as §1

[14] = compound: Cc1ncc(-c2ccnc(Nc3ccc(S(C)(=O)=O)cc3)n2)n1C(C)C
Summary of the method: as §1

[15] = compound: Cn1cc(-c2ccc3c(c2)CCN3C(=O)Cc2cccc(C(F)(F)F)c2)c2c(N)ncnc21
Summary of the method: as §1

[16] = compound: Cn1cc(CNCC2CCN(c3ncc(C(=O)NO)cn3)CC2)c2ccccc21 [quisinostat]
Summary of the method: as §1

[17] = compound: Cn1cncc1[C@@](N)(c1ccc(Cl)cc1)c1ccc2c(c1)c(-c1cccc(Cl)c1)cc(=O)n2C [tipifarnib]
Summary of the method: as §1

[18] = compound: NC(=O)Nc1cc(-c2cccc(F)c2)sc1C(=O)N[C@H]1CCCNC1
Summary of the method: as §1

[19] = compound: NC(=O)c1cnc(N[C@@H]2CCCC[C@@H]2N)nc1Nc1cccc(-n2nccn2)c1
Summary of the method: as §1

[20] = compound: NC1(c2ccc(-c3nc4ccn5c(=O)[nH]nc5c4cc3-c3ccccc3)cc2)CCC1
Summary of the method: as §1

UniProt Q8TBC3, sequence (Q8TBC3 whole entry, looked up): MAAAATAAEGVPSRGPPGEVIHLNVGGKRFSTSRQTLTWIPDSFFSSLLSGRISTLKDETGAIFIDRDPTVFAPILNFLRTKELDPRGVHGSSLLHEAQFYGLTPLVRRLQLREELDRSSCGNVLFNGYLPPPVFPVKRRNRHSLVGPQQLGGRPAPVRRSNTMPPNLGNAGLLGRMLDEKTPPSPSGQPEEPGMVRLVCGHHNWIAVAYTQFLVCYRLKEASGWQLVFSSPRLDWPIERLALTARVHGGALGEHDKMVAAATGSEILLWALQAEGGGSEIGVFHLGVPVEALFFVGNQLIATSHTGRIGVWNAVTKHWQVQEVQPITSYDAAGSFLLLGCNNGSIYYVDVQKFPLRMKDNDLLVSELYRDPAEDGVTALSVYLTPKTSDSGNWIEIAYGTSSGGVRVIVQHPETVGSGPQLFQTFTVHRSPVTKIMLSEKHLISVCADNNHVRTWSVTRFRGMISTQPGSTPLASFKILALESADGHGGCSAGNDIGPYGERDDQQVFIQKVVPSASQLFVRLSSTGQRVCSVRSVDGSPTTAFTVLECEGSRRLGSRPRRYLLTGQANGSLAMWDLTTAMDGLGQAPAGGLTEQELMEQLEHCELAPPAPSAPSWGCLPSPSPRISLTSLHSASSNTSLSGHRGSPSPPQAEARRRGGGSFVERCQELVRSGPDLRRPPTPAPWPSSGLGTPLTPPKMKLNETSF
UniProt Q9UJZ1, sequence (Q9UJZ1 whole entry, looked up): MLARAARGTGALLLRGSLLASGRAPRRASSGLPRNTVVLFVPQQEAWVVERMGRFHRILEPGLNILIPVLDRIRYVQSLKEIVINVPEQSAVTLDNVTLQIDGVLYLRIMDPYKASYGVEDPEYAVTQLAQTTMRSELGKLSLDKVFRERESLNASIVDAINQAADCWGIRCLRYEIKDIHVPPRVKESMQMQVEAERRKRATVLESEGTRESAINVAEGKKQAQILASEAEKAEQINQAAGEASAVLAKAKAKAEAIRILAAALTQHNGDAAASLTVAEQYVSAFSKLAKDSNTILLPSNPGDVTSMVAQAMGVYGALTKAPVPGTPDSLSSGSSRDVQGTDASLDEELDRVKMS
UniProt P19623, sequence (P19623 whole entry, looked up): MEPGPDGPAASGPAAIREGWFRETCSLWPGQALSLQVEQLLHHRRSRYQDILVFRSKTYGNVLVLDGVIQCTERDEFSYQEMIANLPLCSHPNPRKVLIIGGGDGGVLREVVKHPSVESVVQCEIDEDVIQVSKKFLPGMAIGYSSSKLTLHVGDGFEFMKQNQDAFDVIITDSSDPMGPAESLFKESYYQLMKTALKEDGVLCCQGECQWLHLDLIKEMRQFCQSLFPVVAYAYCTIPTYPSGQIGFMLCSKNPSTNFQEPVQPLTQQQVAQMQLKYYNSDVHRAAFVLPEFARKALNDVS
UniProt Q13586, sequence (Q13586 whole entry, looked up): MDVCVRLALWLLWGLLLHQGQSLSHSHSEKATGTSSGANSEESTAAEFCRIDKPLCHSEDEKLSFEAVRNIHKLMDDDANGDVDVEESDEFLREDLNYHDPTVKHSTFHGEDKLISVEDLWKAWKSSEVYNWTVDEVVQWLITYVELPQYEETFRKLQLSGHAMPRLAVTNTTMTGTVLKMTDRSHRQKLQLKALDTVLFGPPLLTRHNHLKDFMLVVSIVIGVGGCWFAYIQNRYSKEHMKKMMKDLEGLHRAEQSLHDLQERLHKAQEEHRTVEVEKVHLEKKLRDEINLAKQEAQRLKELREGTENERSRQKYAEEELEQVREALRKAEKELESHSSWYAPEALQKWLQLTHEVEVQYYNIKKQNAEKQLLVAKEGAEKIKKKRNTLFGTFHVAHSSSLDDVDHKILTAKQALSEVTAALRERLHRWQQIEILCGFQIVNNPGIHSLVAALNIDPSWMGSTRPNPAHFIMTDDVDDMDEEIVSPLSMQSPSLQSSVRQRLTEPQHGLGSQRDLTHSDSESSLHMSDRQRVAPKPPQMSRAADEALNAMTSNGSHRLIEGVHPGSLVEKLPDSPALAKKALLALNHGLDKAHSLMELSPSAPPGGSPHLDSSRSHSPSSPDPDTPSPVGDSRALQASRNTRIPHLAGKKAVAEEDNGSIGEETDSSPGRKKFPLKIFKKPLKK
UniProt P51532, sequence (P51532 whole entry, looked up): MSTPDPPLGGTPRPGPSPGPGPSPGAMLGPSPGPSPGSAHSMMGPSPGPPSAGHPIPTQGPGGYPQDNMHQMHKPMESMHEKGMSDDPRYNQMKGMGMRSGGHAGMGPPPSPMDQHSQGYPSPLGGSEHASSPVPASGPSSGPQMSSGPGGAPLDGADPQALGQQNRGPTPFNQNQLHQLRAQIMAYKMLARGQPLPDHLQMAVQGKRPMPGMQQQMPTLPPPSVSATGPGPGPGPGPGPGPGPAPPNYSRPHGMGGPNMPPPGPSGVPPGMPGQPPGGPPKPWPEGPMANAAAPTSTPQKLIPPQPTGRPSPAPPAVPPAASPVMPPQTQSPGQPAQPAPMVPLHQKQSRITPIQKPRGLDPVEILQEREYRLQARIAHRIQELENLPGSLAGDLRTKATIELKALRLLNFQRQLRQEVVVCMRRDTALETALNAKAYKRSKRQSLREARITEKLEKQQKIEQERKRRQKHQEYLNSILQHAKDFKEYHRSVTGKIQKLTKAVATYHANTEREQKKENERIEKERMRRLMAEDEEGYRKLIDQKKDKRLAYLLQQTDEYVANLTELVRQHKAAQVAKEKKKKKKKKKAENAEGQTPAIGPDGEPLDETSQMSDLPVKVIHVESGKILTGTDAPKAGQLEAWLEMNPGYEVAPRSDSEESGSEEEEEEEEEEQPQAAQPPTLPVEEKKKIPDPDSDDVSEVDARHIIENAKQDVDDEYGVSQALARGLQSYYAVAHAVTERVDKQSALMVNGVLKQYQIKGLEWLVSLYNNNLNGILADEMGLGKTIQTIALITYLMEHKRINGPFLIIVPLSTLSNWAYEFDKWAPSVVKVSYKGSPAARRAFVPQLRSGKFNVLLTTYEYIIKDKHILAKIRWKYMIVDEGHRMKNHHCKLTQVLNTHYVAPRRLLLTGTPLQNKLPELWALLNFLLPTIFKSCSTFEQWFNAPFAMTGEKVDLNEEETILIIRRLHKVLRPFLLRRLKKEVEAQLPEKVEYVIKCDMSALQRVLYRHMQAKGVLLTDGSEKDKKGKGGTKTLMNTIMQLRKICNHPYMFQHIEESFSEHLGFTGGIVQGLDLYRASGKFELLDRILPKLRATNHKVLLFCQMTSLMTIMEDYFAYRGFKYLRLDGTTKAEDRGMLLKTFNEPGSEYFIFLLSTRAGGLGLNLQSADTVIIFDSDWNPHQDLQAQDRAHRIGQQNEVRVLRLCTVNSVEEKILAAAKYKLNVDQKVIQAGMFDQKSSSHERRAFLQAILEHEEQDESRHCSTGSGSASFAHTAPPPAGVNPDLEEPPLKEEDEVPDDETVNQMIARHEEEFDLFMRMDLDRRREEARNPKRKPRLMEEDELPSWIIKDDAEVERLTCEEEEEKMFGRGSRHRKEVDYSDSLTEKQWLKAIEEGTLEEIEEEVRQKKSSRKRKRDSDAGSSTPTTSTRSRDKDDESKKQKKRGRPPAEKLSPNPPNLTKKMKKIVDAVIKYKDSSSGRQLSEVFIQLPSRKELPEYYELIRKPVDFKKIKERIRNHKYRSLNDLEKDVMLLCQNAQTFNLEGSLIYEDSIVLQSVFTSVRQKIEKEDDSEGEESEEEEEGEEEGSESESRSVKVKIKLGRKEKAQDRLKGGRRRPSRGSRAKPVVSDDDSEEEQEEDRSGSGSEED
UniProt P53814, sequence (P53814 whole entry, looked up): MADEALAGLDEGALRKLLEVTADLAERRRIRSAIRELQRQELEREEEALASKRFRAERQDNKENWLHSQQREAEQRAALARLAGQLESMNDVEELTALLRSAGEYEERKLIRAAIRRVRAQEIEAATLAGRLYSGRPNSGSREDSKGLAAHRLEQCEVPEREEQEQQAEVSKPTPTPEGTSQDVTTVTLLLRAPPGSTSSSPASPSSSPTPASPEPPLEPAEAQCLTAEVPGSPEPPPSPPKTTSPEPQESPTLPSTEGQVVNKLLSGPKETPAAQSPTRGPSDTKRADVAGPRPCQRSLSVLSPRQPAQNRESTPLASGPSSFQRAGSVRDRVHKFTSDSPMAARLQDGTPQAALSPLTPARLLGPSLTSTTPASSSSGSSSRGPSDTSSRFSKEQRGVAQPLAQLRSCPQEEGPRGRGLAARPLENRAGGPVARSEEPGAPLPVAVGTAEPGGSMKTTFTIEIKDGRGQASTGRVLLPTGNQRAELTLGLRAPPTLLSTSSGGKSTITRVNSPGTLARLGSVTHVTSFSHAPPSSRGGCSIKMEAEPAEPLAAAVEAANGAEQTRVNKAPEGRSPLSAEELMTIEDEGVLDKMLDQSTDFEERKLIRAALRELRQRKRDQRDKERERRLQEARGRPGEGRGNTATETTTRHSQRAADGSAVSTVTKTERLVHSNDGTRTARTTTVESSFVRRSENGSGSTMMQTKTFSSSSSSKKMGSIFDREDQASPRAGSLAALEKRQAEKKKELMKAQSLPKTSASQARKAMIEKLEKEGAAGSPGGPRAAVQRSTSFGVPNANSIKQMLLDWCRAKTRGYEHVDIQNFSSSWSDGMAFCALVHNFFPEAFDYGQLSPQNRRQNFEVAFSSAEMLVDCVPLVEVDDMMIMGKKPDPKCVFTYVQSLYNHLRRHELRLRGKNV
UniProt Q9BWW4, sequence (Q9BWW4 whole entry, looked up): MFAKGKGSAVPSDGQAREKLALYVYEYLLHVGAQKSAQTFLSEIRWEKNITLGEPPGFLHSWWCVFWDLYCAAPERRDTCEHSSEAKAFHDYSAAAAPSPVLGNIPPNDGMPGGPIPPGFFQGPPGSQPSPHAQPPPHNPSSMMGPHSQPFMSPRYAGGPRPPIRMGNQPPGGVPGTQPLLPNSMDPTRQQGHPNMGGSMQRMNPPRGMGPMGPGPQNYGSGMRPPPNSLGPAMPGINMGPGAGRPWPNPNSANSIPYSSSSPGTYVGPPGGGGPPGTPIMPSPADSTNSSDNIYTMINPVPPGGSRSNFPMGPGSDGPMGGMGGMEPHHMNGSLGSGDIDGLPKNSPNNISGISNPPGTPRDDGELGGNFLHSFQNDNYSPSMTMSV

| Target | log2 fold change [1] | log2 fold change [2] | log2 fold change [3] | log2 fold change [4] | log2 fold change [5] | log2 fold change [6] | log2 fold change [7] | log2 fold change [8] | log2 fold change [9] | log2 fold change [10] | log2 fold change [11] | log2 fold change [12] | log2 fold change [13] | log2 fold change [14] | log2 fold change [15] | log2 fold change [16] | log2 fold change [17] | log2 fold change [18] | log2 fold change [19] | log2 fold change [20] |
| --- | --- | --- | --- | --- | --- | --- | --- | --- | --- | --- | --- | --- | --- | --- | --- | --- | --- | --- | --- | --- |
| SMC4 (UniProt Q9NTJ3) | -0.028 | -0.002 | -0.007 | 0.068 | 0.009 | -0.154 | -0.012 | -0.026 | -0.021 | -0.051 | -0.01 | 0.009 | -0.03 | 0.016 | 0.003 | -0.014 | -0.003 | 0.027 | 0.009 | -0.023 |
| TARBP1 (UniProt Q13395) | -0.009 | 0.007 | -0.122 | 0.017 | -0.034 | -0.124 | 0.098 | -0.022 | -0.044 | 0.079 | -0.045 | 0.036 | -0.03 | -0.003 | 0.046 | -0.158 | 0.007 | 0.142 | 0.007 | -0.021 |
| SRM (UniProt P19623) | -0.015 | -0.013 | -0.048 | -0.032 | 0.716 (active) | -0.036 | 0.01 | -0.017 | -0.009 | -0.033 | 0.026 | -0.009 | -0.008 | 0.009 | 0.012 | 0.009 | 0.014 | 0.041 | 0.017 | 0.045 |
| SSBP3 (UniProt Q9BWW4) | 0.039 | -0.158 | 0.018 | -0.014 | 0.019 | -0.019 | -0.041 | 0.014 | -0.06 | 0.029 | -0.005 | 0.061 | -0.015 | 0.014 | 0.016 | 0.018 | 0.028 | -0.035 | -0.029 | -0.097 |
| STOML2 (UniProt Q9UJZ1) | 0.013 | -0.021 | 0.028 | 0.089 | 0.035 | 0.015 | 0.012 | -0.032 | 0.033 | -0.023 | -0.017 | -0.01 | 0.004 | 0.017 | -0.001 | 0.035 | 0.005 | 0.018 | 0.002 | -0.003 |
| SMTN isoform 6 (UniProt P53814) | 0.103 | -0.042 | -0.012 | -0.06 | 0.033 | 0.032 | 0.019 | 0.006 | 0.059 | 0.028 | -0.011 | 0.134 | -0.055 | -0.022 | 0.031 | -0.065 | -0.019 | 0.021 | -0.005 | 0.089 |
| SHKBP1 (UniProt Q8TBC3) | -0.027 | -0.045 | -0.009 | -0.045 | 0.055 | 0.034 | -0.009 | 0.005 | -0.04 | 0.055 | 0.055 | 0.098 | 0.117 | -0.072 | -0.011 | -0.039 | 0.088 | -0.016 | 0.007 | -0.096 |
| SMARCAD1 isoform 2 (UniProt Q9H4L7) | -0.005 | -0.015 | -0.073 | -0.019 | -0.013 | -0.044 | 0.018 | 0.003 | -0.045 | 0.008 | -0.001 | -0.008 | -0.033 | -0.005 | -0.005 | -0.054 | -0.025 | 0.016 | 0.059 | -0.007 |
| TAF1B (UniProt Q53T94) | 0.012 | 0.062 | -0.036 | -0.058 | 0.34 | -0.157 | 0.304 | 0.017 | -0.004 | 0.134 | -0.061 | -0.067 | -0.174 | -0.105 | 0.635 | -0.064 | -0.103 | 0.017 | 0.015 | – |
| STIM1 (UniProt Q13586) | -0.056 | -0.028 | -0.053 | 0.145 | -0.007 | -0.095 | 0.032 | 0.044 | -0.056 | -0.037 | -0.031 | -0.019 | -0.03 | 0.001 | -0.027 | 0.023 | -0.012 | 0.009 | 0 | -0.031 |
| SKA3 (UniProt Q8IX90) | 0.009 | -0.022 | -0.029 | -0.008 | -0.022 | -0.011 | -0.008 | 0.002 | 0.027 | 0.034 | -0.046 | -0.018 | -0.028 | 0.023 | 0.002 | -0.093 | -0.02 | 0.044 | 0.034 | -0.004 |
| SLC39A11 (UniProt Q8N1S5) | -0.054 | 0.081 | 0.081 | -0.097 | -0.002 | 0.1 | 0.178 | -0.139 | 0.022 | 0.013 | 0.072 | -0.039 | -0.092 | -0.008 | -0.123 | 0.127 | 0.068 | 0.045 | 0.026 | 0.099 |
| SMARCA4 (UniProt P51532) | -0.029 | -0.008 | -0.01 | -0.009 | -0.003 | -0.022 | 0.012 | 0.008 | -0.008 | 0.054 | -0.002 | 0.023 | -0.042 | -0.019 | 0.004 | -0.029 | -0.018 | 0.043 | 0.004 | -0.024 |
| SRRT (UniProt Q9BXP5) | 0.005 | -0.029 | -0.055 | 0.059 | -0.007 | -0.072 | 0.032 | 0.066 | -0.023 | -0.018 | -0.013 | -0.028 | -0.087 | -0.005 | 0.026 | -0.058 | 0.013 | 0.058 | 0.016 | -0.023 |
| SMC6 (UniProt Q96SB8) | -0.051 | -0.06 | -0.026 | -0.039 | 0.034 | -0.002 | 0.004 | -0.011 | 0.007 | 0.029 | 0.006 | 0 | -0.021 | -0.019 | 0.012 | -0.012 | -0.06 | 0.034 | 0.001 | 0.013 |
